Screens (PubChem BioAssay)
Rows were chosen to be rich in hits. Some 3.5% of all compounds tested hit in one or more screens of this group.
MITF inh: inhibitors of human MITF | inhibition, % at 2.6 µM | AlphaScreen MITF homodimerization, bead proximity signal | AID 1259374 | actives 0.91% (n = 650,000) | O75030; in the data active means inhibition above about 50%
Target sequence (O75030 whole entry, looked up): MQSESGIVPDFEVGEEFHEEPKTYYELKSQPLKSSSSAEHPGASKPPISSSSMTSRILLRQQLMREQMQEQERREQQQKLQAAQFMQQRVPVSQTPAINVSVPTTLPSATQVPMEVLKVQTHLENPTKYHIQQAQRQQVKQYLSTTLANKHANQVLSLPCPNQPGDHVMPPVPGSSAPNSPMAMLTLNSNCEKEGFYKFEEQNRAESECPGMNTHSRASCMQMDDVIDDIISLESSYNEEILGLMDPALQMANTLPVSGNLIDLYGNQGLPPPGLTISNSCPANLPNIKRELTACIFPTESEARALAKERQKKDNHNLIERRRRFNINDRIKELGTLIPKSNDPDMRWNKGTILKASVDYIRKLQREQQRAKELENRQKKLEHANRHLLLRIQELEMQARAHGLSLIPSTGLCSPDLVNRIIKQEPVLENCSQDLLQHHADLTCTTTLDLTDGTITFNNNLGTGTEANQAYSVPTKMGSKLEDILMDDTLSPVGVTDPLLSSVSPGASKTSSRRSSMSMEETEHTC
FBW7 act: human FBW7 E3 ligase activation, primary screen. normalized activity (activation), % at 26.1 µM. actives 0.13% (n = 650,000). AID 1259310. Q969H0. AlphaScreen FBW7–phospho-cyclin E peptide binding, activator screen; in the data active means normalized activity above about 1.9%;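 further: purified mutant Fbw7 with reduced substrate affinity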
TEAD-YAP block: TEAD-YAP interaction inhibition; HEK-TIYL cells, TEAD-Gal4/YAP UAS-luciferase luminescence; inhibition, % at 9.12 µM; actives 1.4% (n = 640,000); in the data active means inhibition above about 32%
GPR151 ag: activators of human GPR151; Q8TDV0; PathHunter beta-arrestin GPR151 cells, luminescence; activation, % at 11.2 µM; actives 1% (n = 650,000); AID 1508602; in the data active means activation above about 4.9%
MITF confirm: human MITF inhibition, confirmation | shares compounds with MITF inh | AlphaScreen MITF homodimerization, biotin/His-MITF beads | inhibition, % at 2.6 µM | actives 16% (n = 4,700);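 active means inhibition above a cutoff derived from the DMSO control wells, cut at about 28% in these data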;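 further: inhibitors lower the bead chemiluminescence by keeping MITF from dimerizing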
AlphaScreen DR: counter-screen: compounds optically interfering with AlphaScreen | actives 6% (n = 480) | shares compounds with MITF inh | AlphaScreen optical interference counterscreen, cell-free | AID 1259373 | IC50, µM; call rule not given here
AS interf ctr: optically interferes with AlphaScreen signal; shares compounds with MITF inh; LysRS AlphaScreen counterscreen, signal interference, triplicate; inhibition, % at 2.6 µM; actives 7.6% (n = 4,700); AID 1259376;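 active means inhibition above a cutoff derived from the DMSO control wells, cut at about 30% in these data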
A number is an active result; n = inactive; x = not tested or not shown.

SMILES	MITF inh	FBW7 act	TEAD-YAP block	GPR151 ag	MITF confirm	AS interf ctr	others
COc1ccc(N2C(=O)NC(=O)/C(=C/c3cc(Cl)c(O)c(OC)c3)C2=O)cc1	n	n	n	n	x	x
O=C(NCC1CCCO1)c1ccc2c(=O)n(Cc3cccc(Br)c3)c(=S)[nH]c2c1 (centres undefined)	57.9	n	n	n	n	n
CCCNC(=O)Cn1cnc2sc(C(=O)NCc3ccc(F)cc3)c(C)c2c1=O	n	n	n	n	x	x
COC(=O)C(C)CN1CCN(Cc2ccccc2)CC1 (centres undefined)	78.5	n	n	n	n	n
CC(C)(C)c1ccc(SCCc2ccccn2)cc1	63	n	n	n	n	n
O=C(Nc1ccc2c(c1)OCO2)c1cccc(Nc2ccc3ncccc3c2)c1	n	n	n	n	x	x
COc1ccc(C(=O)N(Cc2nc(-c3ccc(C)cc3)no2)C(C)C)cc1[N+](=O)[O-]	55	n	n	n	n	n
Fc1ccc(-c2cc(NCCCN3CCOCC3)nc(-c3ccccn3)n2)cc1	n	n	n	n	x	x
Cc1ccc(NC(=O)CC2S/C(=N\N=C3\CSC(=O)N3)NC2=O)cc1 (centres undefined)	82.2	n	n	n	68.0	100.1
O=[N+]([O-])c1ccccc1CN1CCN(CCOCCO)CC1	62	n	n	n	n	n
COc1ccc(Cl)cc1NC(=O)CN1CCN(CC(=O)c2ccco2)CC1	53.2	n	n	n	n	n
O=C(/C=C/c1ccc([N+](=O)[O-])s1)Nc1nc(-c2ccncc2)cs1	n	n	n	n	x	x
COc1ccc(CN2CCN(Cc3c[nH]c4ccccc34)CC2)cc1	64	n	n	n	n	n
Cc1ccc(CN2CCN(C(=O)c3ccccc3F)CC2)cc1	n	n	n	n	x	x
O=C(O)COc1ccc(-n2cccc2)cc1	74	n	n	n	50	n	AlphaScreen DR=n
O=C(N/N=C/c1cccc2cccnc12)c1cccc([N+](=O)[O-])c1	53	n	n	n	56	100
Cc1onc(-c2ccccc2)c1C1=N/C(=C\c2coc3ccc(Cl)cc3c2=O)C(=O)O1	n	n	n	n	x	x
N[C@H](Cc1cc(F)cc(F)c1)c1nc2ccc(-c3ccncc3)cc2[nH]1	n	n	n	n	x	x
O=[N+]([O-])c1ccc(S(=O)(=O)Nc2ccc(S(=O)(=O)N3CCCCC3)cc2)cc1	n	n	n	n	x	x
CN(C)c1nc(N(C)C)nc(N2CC(=O)N(CCBr)C2=O)n1	n	n	n	n	x	x
O=C1N[C@@H](Cc2ccc(O)cc2)C(=O)N2CCN(C(=O)NC3CCCCC3)C[C@H]12	70	n	n	n	69	n	AlphaScreen DR=n
CCC[C@@H]1NC(=O)[C@H]2CN(C(=O)NCc3ccccc3)CCN2C1=O	75	n	n	n	71	n	AlphaScreen DR=n
CCN1C(=O)[C@H]2[C@H]3[C@H](O)C=CC(=O)[C@@H]3CC[C@H]2C1=O	n	n	x	n	x	x
CCOC(=O)C1CCCN(Cc2ccc(O)cc2)C1 (centres undefined)	n	n	n	n	x	x
COc1cccc(Cc2cc(C(=O)N(C)C(C)c3cccs3)on2)c1 (centres undefined)	n	n	n	n	x	x
SMILES	MITF inh	FBW7 act	TEAD-YAP block	GPR151 ag	MITF confirm	AS interf ctr	others
COc1cccc(CN(CCN(C)C)Cc2ccccc2)c1OC	52	n	n	n	n	n
COc1ccc2nc3c(cc2c1)c(N)nn3C(=O)c1ccc([N+](=O)[O-])cc1Cl	n	n	n	n	x	x
COc1ccc(C(=O)n2nc(-c3ccco3)nc2N)cc1	80.0	n	n	n	77.7	48.7
COc1ccc(-c2noc(CNC(=O)COc3cc(C)c(Cl)c(C)c3)n2)cc1	n	n	n	n	x	x
CCOC(=O)C1=C(c2ccccc2)N=c2s/c(=C\c3cccs3)c(=O)n2C1c1c(OC)ccc2ccccc12 (centres undefined)	54.8	n	n	n	n	n
COc1cc2ccccc2cc1C(=O)Nc1nc2c(s1)CCCC2	n	n	n	n	x	x
O=C(N/N=C/c1ccccn1)c1ccccn1	n	n	n	n	x	x
O=C(NCc1ccccn1)C1CCN(S(=O)(=O)N2CCC3(CC2)OCCO3)CC1	52	n	n	n	n	n
CC1=C(C)CC2C(=O)N(c3ccc(I)cc3C)C(=O)C2C1 (centres undefined)	n	n	n	n	x	x
COc1ccc(C(C)=O)cc1CSc1nc(NC2CCCCC2)c2ccccc2n1	80.3	n	n	n	n	n
CC(C)C(=O)N1CCN(c2ccc(NC(=O)c3ncn[nH]3)cc2)CC1	n	n	n	n	x	x
Cc1cccc(-c2cc(C(=O)Nc3nc4ccc(Cl)cc4s3)c3ccccc3n2)c1	n	n	n	n	x	x
Fc1cccc(CN2CCC(N3CCN(c4ccccc4)CC3)CC2)c1	77	n	n	n	n	n
COc1cc(CN2CCN(Cc3ccccc3Cl)CC2)cc2c1OCO2	76	n	n	n	n	n
CC(C)C(NC(=O)CN(c1ccc(Br)cc1)S(C)(=O)=O)C(C)C	n	n	n	n	x	x
CCCN(CCC)C(=O)c1c(NC(C)=O)sc2c1CCCCC2	65	n	n	n	63	38
O=C(Cc1ccc(F)cc1)Nc1c2c(nn1-c1ccccc1)CS(=O)C2 (centres undefined)	n	n	n	n	x	x
COc1ccc(C2/C(=C(/O)c3ccc(Br)cc3)C(=O)C(=O)N2CCCn2ccnc2)c(OC)c1 (centres undefined)	n	n	n	n	x	x
CC(=O)N/C(N)=N/c1nc2ccccc2c(=O)[nH]1	n	n	n	n	x	x
CC1CCCC(NC(=O)CN(C)S(=O)(=O)c2cccc3cccnc23)C1C (centres undefined)	64	n	n	n	n	n
COc1cc(CN2CCN(Cc3cc(OC)c4c(c3)OCO4)CC2)cc2c1OCO2	54	n	n	n	n	n
O=C1C(=Nc2cccnc2)c2ccccc2N1CN1CCCCC1	n	n	n	n	x	x
O=C(CN1CCCC1)Nc1c2c(nc3c1CCC3)CCC2	75.7	n	n	n	n	n
O=C(N/N=C\c1cccc([N+](=O)[O-])c1)c1cnccn1	66	n	n	n	n	n
CC(C)c1nc2ccc(-c3cnn(-c4cccc(CN5CCOCC5)c4)c3)cc2c(=O)[nH]1	n	n	n	n	x	x
SMILES	MITF inh	FBW7 act	TEAD-YAP block	GPR151 ag	MITF confirm	AS interf ctr	others
O=[N+]([O-])c1ccccc1CN1CCN(c2ncccn2)CC1	n	n	n	n	x	x
CNC(=O)/C(C#N)=C/c1c(Oc2ccc(F)cc2)nc2c(C)cccn2c1=O	n	n	n	n	x	x
CN(CCc1ccccc1)C1CCCN(Cc2ccccn2)C1 (centres undefined)	n	n	n	n	x	x
O=C(COC(=O)/C=C/c1ccco1)COC(=O)/C=C/c1ccco1	78	n	n	n	63	n	AlphaScreen DR=n
CCCCNc1nc(-c2cc(OC)ccc2OC)cs1	59.1	n	n	n	n	n
CCCC(=O)Nc1nnc(S(=O)(=O)N(CC)c2ccc(Cl)cc2)s1	n	n	n	n	x	x
CC1CCN(C2CCN(Cc3ccc4c(c3)OCO4)CC2)CC1	54.5	n	n	n	n	n
COc1ccccc1CN[C@H]1C[C@H]2C(=O)N[C@H](CO)C(=O)N2C1	n	n	n	n	x	x
COC1(OC)N=C(N)C2(C#N)C(c3ccc(NC(C)=O)cc3)C12C#N (centres undefined)	51	n	n	n	n	n
